Results reported in PubChem BioAssay (NCI).
Values joined by “and” are separate entries in the source; they are usually repeats but may differ in a detail not shown here. Equal entries are not always repeated. This is part of a sample that, as a whole, favours compounds with a hit. Of some 83,000 tested, about 20% had one in any assay.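 Each cell line was grown in a 96-well plate and treated with one concentration of compound for 48 hours. Values below 10 were considered active.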 Active and inactive are the calls of the source.

Experiments:
Experiment in all cases: NCI-60 one-dose screen, 48 h (100 = growth as untreated, 0 = no growth, -100 = all killed)
[1] = system: RPMI-8226 leukemia
[2] = system: OVCAR-5 ovarian
[3] = system: SK-OV-3 ovarian
[4] = system: OVCAR-3 ovarian
[5] = system: HS 578T breast
[6] = system: NCI/ADR-RES ovarian
[7] = system: T-47D breast
[8] = system: OVCAR-4 ovarian
[9] = system: IGROV1 ovarian
[10] = system: OVCAR-8 ovarian

COC1CC(CC2CCC(C)C(C(C)C(=O)O)O2)OC2(OC(C)(C3CCC(C)(C4OC(C5OC(O)(CO)C(C)CC5C)CC4C)O3)CC2C)C1C (configuration not stated)
growth ([1]; 10 µM unless noted): -45% (active)
growth ([2]; 10 µM unless noted): 14% (inactive)
growth ([3]; 10 µM unless noted): 44% (inactive)
growth ([4]; 10 µM unless noted): 9.34% (active)
growth ([5]; 10 µM unless noted): 14.3% (inactive)
growth ([6]; 10 µM unless noted): 36.7% (inactive)
growth ([7]; 10 µM unless noted): 15.9% (inactive)

C[C@]12CC[C@H](O)CC1=CC[C@@H]1[C@@H]2CC[C@]2(C)C(=O)CC[C@@H]12
growth ([1]; 10 µM unless noted): 80.4% (inactive)
growth ([2]; 10 µM unless noted): 92.3% (inactive)
growth ([8]; 10 µM unless noted): 95.3% (inactive)
growth ([3]; 10 µM unless noted): 116% (inactive)
growth ([9]; 10 µM unless noted): 80.5% (inactive)
growth ([4]; 10 µM unless noted): 90.6% (inactive)
growth ([5]; 10 µM unless noted): 130% (inactive)
growth ([6]; 10 µM unless noted): 99.1% (inactive)
growth ([7]; 10 µM unless noted): 96.4% (inactive)

S=C(SSC(=S)N1CCCCC1)N1CCCCC1
growth ([1]; 10 µM): 105% (inactive)
growth ([1]; 100 µM): -44.7% (active)
growth ([10]; 10 µM): 92.4% (inactive)
growth ([10]; 100 µM): -43.4% (active)
growth ([2]; 10 µM): 114% (inactive)
growth ([2]; 100 µM): -85.8% (active)
growth ([8]; 10 µM): 85.2% (inactive)
growth ([8]; 100 µM): -51.1% (active)
growth ([3]; 10 µM): 110% (inactive)
growth ([3]; 100 µM): 45.7% (inactive)
growth ([9]; 10 µM): 99.5% (inactive)
growth ([9]; 100 µM): 50.2% (inactive)
growth ([4]; 10 µM): 105% (inactive)
growth ([4]; 100 µM): -68.7% (active)
growth ([5]; 10 µM): 111% (inactive)
growth ([5]; 100 µM): 59.7% (inactive)
growth ([6]; 10 µM): 97.7% (inactive)
growth ([6]; 100 µM): 2.3% (active)
growth ([7]; 10 µM): 100% (inactive)
growth ([7]; 100 µM): -28.4% (active)

COc1ccccc1/C=C(/C)[N+](=O)[O-]
growth ([1]; 10 µM unless noted): 0.614% (active) and 118% (inactive)
growth ([10]; 10 µM): 85.6% (inactive) and 103% (inactive)
growth ([2]; 10 µM unless noted): 104% (inactive) and 91.1% (inactive)
growth ([8]; 10 µM unless noted): 105% (inactive) and 102% (inactive)
growth ([3]; 10 µM unless noted): 115% (inactive) and 81.6% (inactive)
growth ([9]; 10 µM unless noted): 71.5% (inactive) and 95.9% (inactive)
growth ([4]; 10 µM unless noted): 78.2% (inactive) and 101% (inactive)
growth ([5]; 10 µM unless noted): 97.2% (inactive) and 118% (inactive)
growth ([6]; 10 µM unless noted): 95.1% (inactive) and 104% (inactive)
growth ([7]; 10 µM unless noted): 35.7% (inactive) and 86.6% (inactive)

CC[n+]1c(-c2ccccc2)c2cc(N)ccc2c2ccc(N)cc21
growth ([1]; 10 µM unless noted): 7.63% (active)
growth ([10]; 10 µM): 18.6% (inactive)
growth ([2]; 10 µM unless noted): 49.4% (inactive)
growth ([8]; 10 µM unless noted): 11.6% (inactive)
growth ([3]; 10 µM unless noted): 47.3% (inactive)
growth ([9]; 10 µM unless noted): 9.12% (active)
growth ([4]; 10 µM unless noted): -0.305% (active)
growth ([5]; 10 µM unless noted): 3.75% (active)
growth ([6]; 10 µM unless noted): 87.6% (inactive)
growth ([7]; 10 µM unless noted): 11.2% (inactive)

CN1CCN(c2ccc([N+](=O)[O-])c3no[n+]([O-])c23)CC1
growth ([1]; 10 µM unless noted): -36.6% (active)
growth ([10]; 10 µM): -92.7% (active)
growth ([2]; 10 µM unless noted): -15.2% (active)
growth ([8]; 10 µM unless noted): -91.8% (active)
growth ([3]; 10 µM unless noted): -97.9% (active)
growth ([9]; 10 µM unless noted): -71.5% (active)
growth ([4]; 10 µM unless noted): -88.8% (active)
growth ([5]; 10 µM unless noted): -12% (active)
growth ([6]; 10 µM unless noted): -33.1% (active)
growth ([7]; 10 µM unless noted): -56.5% (active)

COc1cccc2c1cc([N+](=O)[O-])c1c(C(=O)O)cc3c(c12)OCO3
growth ([1]; 10 µM unless noted): 89.1% (inactive) and 82.3% (inactive)
growth ([10]; 10 µM): 55.2% (inactive)
growth ([2]; 10 µM unless noted): 106% (inactive) and 85.3% (inactive)
growth ([8]; 10 µM unless noted): 82.8% (inactive) and 141% (inactive)
growth ([3]; 10 µM unless noted): 86% (inactive) and 95.1% (inactive)
growth ([9]; 10 µM unless noted): 58.6% (inactive) and 59.2% (inactive)
growth ([4]; 10 µM unless noted): 76.5% (inactive) and 103% (inactive)
growth ([5]; 10 µM unless noted): 107% (inactive) and 110% (inactive)
growth ([6]; 10 µM unless noted): 70.7% (inactive) and 104% (inactive)
growth ([7]; 10 µM unless noted): 91.3% (inactive) and 84.2% (inactive)

CC[C@@]1(O)C[C@H](OC2CC(N(C)C)C(O)C(C)O2)c2c(O)c3c(c(O)c2[C@H]1OC1CC(N(C)C)C(O)C(C)O1)C(=O)c1cccc(O)c1C3=O (some centres not stated)
growth ([1]; 10 µM unless noted): -50.6% (active)
growth ([2]; 10 µM unless noted): -21% (active)
growth ([8]; 10 µM unless noted): -57.2% (active)
growth ([3]; 10 µM unless noted): 24.2% (inactive)
growth ([9]; 10 µM unless noted): -71% (active)
growth ([4]; 10 µM unless noted): 1.09% (active)
growth ([5]; 10 µM unless noted): -38.5% (active)
growth ([6]; 10 µM unless noted): -12.7% (active)
growth ([7]; 10 µM unless noted): 1.62% (active)

COc1ccc(OC)c(/C=C/[N+](=O)[O-])c1
growth ([1]; 10 µM unless noted): -28.9% (active)
growth ([10]; 10 µM): 11.8% (inactive)
growth ([2]; 10 µM unless noted): 20.2% (inactive)
growth ([3]; 10 µM unless noted): 64.7% (inactive)
growth ([9]; 10 µM unless noted): -4.14% (active)
growth ([4]; 10 µM unless noted): -59% (active)
growth ([5]; 10 µM unless noted): 4.59% (active)
growth ([6]; 10 µM unless noted): 17.7% (inactive)
growth ([7]; 10 µM unless noted): 16.6% (inactive)

CC[C@](O)(C(=O)O)c1cc2n(c(=O)c1CO)Cc1cc3ccccc3nc1-2
growth ([1]; 10 µM unless noted): -36% (active)
growth ([2]; 10 µM unless noted): 9.24% (active)
growth ([8]; 10 µM unless noted): -19.4% (active)
growth ([3]; 10 µM unless noted): 12.4% (inactive)
growth ([9]; 10 µM unless noted): -48.1% (active)
growth ([4]; 10 µM unless noted): -42.3% (active)
growth ([5]; 10 µM unless noted): 29.4% (inactive)
growth ([6]; 10 µM unless noted): 2.02% (active)
growth ([7]; 10 µM unless noted): -6.44% (active)

CCC(=O)OC1CCn2c1nc1c2C(=O)C(C)=C(N2CC2)C1=O (configuration not stated)
growth ([1]; 10 µM unless noted): 2.94% (active)
growth ([10]; 10 µM): 3.32% (active)
growth ([2]; 10 µM unless noted): 13.5% (inactive)
growth ([8]; 10 µM unless noted): 13.2% (inactive)
growth ([3]; 10 µM unless noted): -53.8% (active)
growth ([9]; 10 µM unless noted): -6.18% (active)
growth ([4]; 10 µM unless noted): -18.5% (active)
growth ([5]; 10 µM unless noted): -5.47% (active)
growth ([6]; 10 µM unless noted): 1.27% (active)
growth ([7]; 10 µM unless noted): 70.2% (inactive)

CC[C@@]1(O)C[C@H](OC2CC(N(C)C)C(OC3CC(O)C(OC4CCC(=O)C(C)O4)C(C)O3)C(C)O2)c2c(cc3c(c2O)C(=O)c2c(O)ccc(O)c2C3=O)[C@H]1C(=O)OC (some centres not stated)
growth ([1]; 10 µM unless noted): -33.9% (active)
growth ([2]; 10 µM unless noted): 1.64% (active)
growth ([8]; 10 µM unless noted): -36.5% (active)
growth ([3]; 10 µM unless noted): 33.1% (inactive)
growth ([9]; 10 µM unless noted): -49.2% (active)
growth ([4]; 10 µM unless noted): 0.51% (active)
growth ([5]; 10 µM unless noted): 9.34% (active)
growth ([6]; 10 µM unless noted): 11% (inactive)
growth ([7]; 10 µM unless noted): 18% (inactive)

CC(=O)O[C@H]1C[C@@H]2OC3C=C(C)CCC3(C)[C@@]1(C)[C@@]21CO1 (some centres not stated)
growth ([1]; 10 µM unless noted): -16.3% (active) and -26.9% (active)
growth ([10]; 10 µM): -9.39% (active) and -19.9% (active)
growth ([2]; 10 µM unless noted): 6.22% (active) and 5.12% (active)
growth ([8]; 10 µM unless noted): -5.17% (active) and -15.1% (active)
growth ([3]; 10 µM unless noted): 5.54% (active) and -8.41% (active)
growth ([9]; 10 µM unless noted): -12.6% (active) and -11.8% (active)
growth ([4]; 10 µM unless noted): -17.6% (active) and -41.3% (active)
growth ([5]; 10 µM unless noted): -6.29% (active)
growth ([6]; 10 µM unless noted): -14% (active) and -10.5% (active)
growth ([7]; 10 µM unless noted): -4.55% (active) and -14.4% (active)

Oc1cccc2cccnc12
growth ([1]; 10 µM unless noted): 84% (inactive) and 97.1% (inactive)
growth ([10]; 10 µM): 81.9% (inactive) and 101% (inactive) and 105% (inactive)
growth ([2]; 10 µM unless noted): 89.4% (inactive)
growth ([8]; 10 µM unless noted): 60.6% (inactive) and 120% (inactive) and 114% (inactive)
growth ([3]; 10 µM unless noted): 107% (inactive) and 97.8% (inactive) and 99.9% (inactive)
growth ([9]; 10 µM unless noted): 120% (inactive) and 118% (inactive) and 104% (inactive)
growth ([4]; 10 µM unless noted): -6.09% (active) and 105% (inactive) and 104% (inactive)
growth ([5]; 10 µM unless noted): 116% (inactive) and 101% (inactive)
growth ([6]; 10 µM unless noted): 83% (inactive) and 108% (inactive) and 114% (inactive)
growth ([7]; 10 µM unless noted): 29% (inactive) and 95.8% (inactive) and 97.9% (inactive)
